# According to PubChem BioAssay (Tox21):
# Several values for one entry are separate records, joined by “and”; a condition that tells them apart may be missing. Equal entries are not always repeated. Inconclusive results are not listed. Where a call stands in place of a potency, no number is given. Some structures have more than one record in an assay (separate samples or runs), and their calls can disagree. Activity calls are given as the source filed them. Unless noted, calls come from the whole dose curve; as a rule, active = well fitted cell-killing curve with a large enough effect in the repeat runs; inconclusive = weak or mixed curves, or effect the other way; inactive = no such curve, though single readings can be large or run the other way.
# Molecular target: Peroxisome proliferator-activated receptor gamma (Homo sapiens) (UniProt P37231)
# Experiment: qHTS assay to identify small molecule agonists of the peroxisome proliferator-activated receptor gamma (PPARg) signaling pathway (AID 743094; active = well fitted activation curve with a large enough effect in the signal ratio in the repeat runs, not every such curve was filed as active; the % refers to the signal ratio)
# Conditions: HEK293H PPARg-UAS-bla, beta-lactamase FRET ratio, 17 h; series mostly up to 57 µM
# In short: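 Compounds dissolved in DMSO were added to PPARg UAS-bla HEK293H cells for 17 h at 37C, and reporter expression was quantified by fluorescence intensity after 1 h with LiveBLAzer B/G FRET substrate.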
# Sequence of Peroxisome proliferator-activated receptor gamma (Homo sapiens) (P37231 whole entry, looked up): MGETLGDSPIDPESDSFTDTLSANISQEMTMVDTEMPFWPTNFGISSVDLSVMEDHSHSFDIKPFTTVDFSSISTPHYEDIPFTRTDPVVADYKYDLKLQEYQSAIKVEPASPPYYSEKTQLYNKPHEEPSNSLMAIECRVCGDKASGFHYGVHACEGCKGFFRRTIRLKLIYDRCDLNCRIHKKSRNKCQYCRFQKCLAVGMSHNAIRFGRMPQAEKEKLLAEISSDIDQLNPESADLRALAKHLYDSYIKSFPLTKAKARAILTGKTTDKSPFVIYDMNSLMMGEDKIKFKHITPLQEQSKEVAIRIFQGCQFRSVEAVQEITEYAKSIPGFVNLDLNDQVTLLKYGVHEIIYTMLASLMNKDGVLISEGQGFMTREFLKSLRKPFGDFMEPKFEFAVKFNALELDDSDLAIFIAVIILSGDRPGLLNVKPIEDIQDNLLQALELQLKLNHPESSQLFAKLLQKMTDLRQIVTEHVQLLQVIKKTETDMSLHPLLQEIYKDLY
row,Structure (SMILES),outcome
1,CC1=C(/C=C/C(C)=C/C=C/C(C)=C/CO)C(C)(C)CCC1,inactive
2,OCC#CCO,inactive
3,CCOC(=O)/C=C\C(=O)OCC,inactive
4,CC1CC(OC(=O)c2ccccc2O)CC(C)(C)C1 (stereo not given),inactive
5,CCCCCC/C=C/CCCCCCCC(=O)O,inactive
6,CCCCC/C=C\C/C=C\CCCCCCCC(=O)OC,inactive
7,CCCCCCOC(C)=O,inactive
8,CC(C)(C)C1CCC(O)CC1 (stereo not given),inactive
9,NCc1cccc(CN)c1,inactive
10,OCC1CCCO1 (stereo not given),inactive
11,CCOC(=O)C1OC1c1ccccc1 (stereo not given),inactive
12,C=C(C)C(=O)OCCC[Si](OC)(OC)OC,inactive
13,CC1=CC[C@H]2C[C@@H]1C2(C)C,inactive
14,C/C=C(C)/C=C/C=C(C)C,inactive
15,CCCCC(CC)C(=O)OCCOCCOCCOC(=O)C(CC)CCCC (stereo not given),inactive
16,C=C(C)C(=O)OCC(CC)(COC(=O)C(=C)C)COC(=O)C(=C)C,inactive
17,Nc1nc2ncc(CNc3ccc(C(=O)N[C@@H](CCC(=O)O)C(=O)O)cc3)nc2c(=O)[nH]1,inactive
18,CCCCCCCCCCCCN,inactive
19,O=C1O[C@H](CO)[C@@H](O)[C@H](O)[C@H]1O,inactive
20,O=c1c(-c2ccc(O)cc2)coc2cc(O)ccc12,inactive
21,Oc1c(Cl)cc(Cl)c(Cl)c1Cl,inactive
22,CCC(=O)O,inactive

# Molecular target: Peroxisome proliferator-activated receptor gamma (Homo sapiens) (UniProt P37231)
# Experiment: qHTS assay to identify small molecule antagonists of the peroxisome proliferator-activated receptor gamma (PPARg) signaling pathway (AID 743191; calls by dose curve; note: nearly all actives have a fitted effect of over 30% in size; note: potency is the fitted concentration of half-maximal effect)
# Conditions: HEK293H PPARg-UAS-bla, beta-lactamase ratio, antagonist, 17 h; series mostly up to 62.6 µM
# In short: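 GeneBLAzer PPARg UAS-bla HEK293H cells carrying a UAS-driven beta-lactamase reporter were plated at 3000 cells/well, preincubated 5 h at 37C, then given compound for 17 h at 37C; LiveBLAzer B/G FRET substrate was read after 1 h at room temperature.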
row,Structure (SMILES),Potency
1,OCC#CCO,inactive
2,CCCCC(CC)C(=O)OCCOCCOCCOC(=O)C(CC)CCCC (stereo not given),inactive
3,C=C(C)C(=O)OCC(CC)(COC(=O)C(=C)C)COC(=O)C(=C)C,inactive
4,O=C(c1cc(O)c(O)c(O)c1)c1ccc(O)c(O)c1O,inactive
5,O=C1O[C@H](CO)[C@@H](O)[C@H](O)[C@H]1O,inactive
6,Oc1c(Cl)cc(Cl)c(Cl)c1Cl,17 µM (active)
7,CCC(=O)O,inactive

# System: not listed separately
# Experiment: qHTS assay to identify small molecule antagonists of the peroxisome proliferator-activated receptor gamma (PPARg) signaling pathway - cell viability counter screen (AID 743194); note: nearly all actives have a fitted effect of over 55% in size
# Conditions: PPARg-bla HEK293H viability, CellTiter-Glo luminescence, 17 h, co-treated with 50 nM rosiglitazone; series mostly up to 62.6 µM
# In short: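 PPARg-UAS-bla HEK293H cells were plated, rested 5 h at 37 C, then treated with compounds plus rosiglitazone (50 nM final) for 17 h at 37 C; viability was then read by CellTiter-Glo luminescence after 30 min at room temperature.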
row,Structure (SMILES),Potency
1,CC1=C(/C=C/C(C)=C/C=C/C(C)=C/CO)C(C)(C)CCC1,inactive
2,O=C1N=C(O)CN1/N=C/c1ccc(-c2ccc([N+](=O)[O-])cc2)o1,inactive
3,OCC#CCO,inactive
4,CCOC(=O)/C=C\C(=O)OCC,inactive
5,CC1CC(OC(=O)c2ccccc2O)CC(C)(C)C1 (stereo not given),inactive
6,CCCCCC/C=C/CCCCCCCC(=O)O,inactive
7,CCCCCCOC(C)=O,inactive
8,CC(C)(C)C1CCC(O)CC1 (stereo not given),inactive
9,CC(=O)[C@@]1(O)CC[C@H]2[C@@H]3CCC4=CC(=O)CC[C@]4(C)[C@H]3CC[C@@]21C,inactive
10,CCCCCCCCCC(=O)O,inactive
11,NCc1cccc(CN)c1,inactive
12,CC(C)n1c(/C=C/[C@@H](O)C[C@@H](O)CC(=O)O)c(-c2ccc(F)cc2)c2ccccc21,inactive
13,CCCCC(CC)COC(=O)CCCCCCCC(=O)OCC(CC)CCCC (stereo not given),inactive
14,OCC1CCCO1 (stereo not given),inactive
15,CCOC(=O)C1OC1c1ccccc1 (stereo not given),inactive
16,C=C(C)C(=O)OCCC[Si](OC)(OC)OC,inactive
17,O=[N+]([O-])c1cc(N(CCO)CCO)ccc1NCCO,inactive

row,Structure (SMILES),Potency
1,CC1=CC[C@H]2C[C@@H]1C2(C)C,inactive
2,C/C=C(C)/C=C/C=C(C)C,inactive
3,CCCCC(CC)C(=O)OCCOCCOCCOC(=O)C(CC)CCCC (stereo not given),inactive
4,C=C(C)C(=O)OCC(CC)(COC(=O)C(=C)C)COC(=O)C(=C)C,inactive
5,Oc1ccc2ccccc2c1,inactive
6,CCCCCCCCCCC=CC1CC(=O)OC1=O (stereo not given),inactive
7,C[C@@H]1O[C@@H](OC[C@H]2O[C@@H](Oc3c(-c4ccc(O)c(O)c4)oc4cc(O)cc(O)c4c3=O)[C@H](O)[C@@H](O)[C@@H]2O)[C@H](O)[C@H](O)[C@H]1O,inactive
8,O=C(c1cc(O)c(O)c(O)c1)c1ccc(O)c(O)c1O,inactive
9,Oc1ccc(OCc2ccccc2)cc1,inactive
10,Cc1cc(Cc2ccc(N)c(C)c2)ccc1N,inactive
11,CNC[C@H](O)[C@@H](O)[C@H](O)[C@H](O)CO,inactive
12,CC(C)(C)C(=O)C1C(=O)c2ccccc2C1=O,inactive
13,Nc1nc2ncc(CNc3ccc(C(=O)N[C@@H](CCC(=O)O)C(=O)O)cc3)nc2c(=O)[nH]1,inactive
14,Cc1cc(NS(=O)(=O)c2ccc(N)cc2)no1,inactive
15,O=C1O[C@H](CO)[C@@H](O)[C@H](O)[C@H]1O,inactive
16,O=c1c(-c2ccc(O)cc2)coc2cc(O)ccc12,inactive
17,CCC(=O)O,inactive

# System: not listed separately
# Experiment: qHTS assay for small molecule agonists of the antioxidant response element (ARE) signaling pathway (AID 743202; active = well fitted activation curve with a large enough effect in the signal ratio in the repeat runs, not every such curve was filed as active; the % refers to the signal ratio; note: potency is the fitted concentration of half-maximal effect)
# Conditions: HepG2 ARE-bla reporter, beta-lactamase FRET, 16 h; series mostly up to 73.3 µM
# In short: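 Read-out: LiveBLAzer B/G FRET substrate fluorescence after 2 h at room temperature, following 16 h compound treatment at 37 C of HepG2 cells carrying an ARE-driven beta-lactamase reporter.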
row,Structure (SMILES),Potency
1,CC1=C(/C=C/C(C)=C/C=C/C(C)=C/CO)C(C)(C)CCC1,61.9 µM (active) and 57.4 µM (active)
2,O=C1N=C(O)CN1/N=C/c1ccc(-c2ccc([N+](=O)[O-])cc2)o1,inactive
3,OCC#CCO,inactive
4,CCOC(=O)/C=C\C(=O)OCC,inactive
5,CC1CC(OC(=O)c2ccccc2O)CC(C)(C)C1 (stereo not given),inactive
6,CCCCCC/C=C/CCCCCCCC(=O)O,inactive
7,CCCCC/C=C\C/C=C\CCCCCCCC(=O)OC,inactive
8,CCCCCCOC(C)=O,inactive
9,S=c1nc[nH]c2nc[nH]c12,4.74 µM (active) and 7.5 µM (active)
10,CC(C)(C)C1CCC(O)CC1 (stereo not given),inactive
11,CCCCCCCCCC(=O)O,inactive
12,NCc1cccc(CN)c1,inactive
13,CC(C)n1c(/C=C/[C@@H](O)C[C@@H](O)CC(=O)O)c(-c2ccc(F)cc2)c2ccccc21,inactive
14,CCCCC(CC)COC(=O)CCCCCCCC(=O)OCC(CC)CCCC (stereo not given),inactive
15,OCC1CCCO1 (stereo not given),inactive
16,CCOC(=O)C1OC1c1ccccc1 (stereo not given),inactive

row,Structure (SMILES),Potency
1,C=C(C)C(=O)OCCC[Si](OC)(OC)OC,inactive
2,O=[N+]([O-])c1cc(N(CCO)CCO)ccc1NCCO,inactive
3,CC1=CC[C@H]2C[C@@H]1C2(C)C,inactive
4,C/C=C(C)/C=C/C=C(C)C,60.4 µM (active)
5,C=C1CC[C@H](O)CC1=C/C=C1\CCC[C@]2(C)[C@@H]([C@H](C)/C=C/[C@H](C)C(C)C)CC[C@@H]12,13.6 µM (active) and 24.3 µM (active)
6,CCCCC(CC)C(=O)OCCOCCOCCOC(=O)C(CC)CCCC (stereo not given),inactive
7,C=C(C)C(=O)OCC(CC)(COC(=O)C(=C)C)COC(=O)C(=C)C,inactive
8,Oc1ccc2ccccc2c1,35.2 µM (active) and 21.7 µM (active)
9,Oc1ccc(OCc2ccccc2)cc1,21.2 µM (active) and inactive
10,Cc1cc(Cc2ccc(N)c(C)c2)ccc1N,inactive
11,CNC[C@H](O)[C@@H](O)[C@H](O)[C@H](O)CO,inactive
12,Nc1nc2ncc(CNc3ccc(C(=O)N[C@@H](CCC(=O)O)C(=O)O)cc3)nc2c(=O)[nH]1,inactive
13,CCCCCCCCCCCCN,inactive
14,Cc1cc(NS(=O)(=O)c2ccc(N)cc2)no1,inactive
15,O=C1O[C@H](CO)[C@@H](O)[C@H](O)[C@H]1O,inactive
16,CCC(=O)O,inactive
